From ChEMBL document CHEMBL3988442, “University of Dundee, Small-Polar-MMV Screening Library” (2021)
“And” between values parts separate entries of the source, which are not always exact repeats. Identical values can stand only once. Among all 53,000 compounds or so, about 900 (1.7%) showed an effect of 50% or more. The list comes from a sample in which strong results are over-represented; it also holds similar structures and randomly drawn compounds.

System: Mycobacterium tuberculosis
Assay: Cornell - Phenotypic assay to identify agents that inhibit growth of Mycobacterium tuberculosis
Type: functional
Set-up: scale not given: direction of the effect not stated beside the values

Compound | Percent Effect (10 mM as filed; unlikely as a test dose) | Percent Effect (10 mM, 10 mM as filed; unlikely as a test dose)
Cc1c(Br)c(C(F)F)nn1C(C)C(=O)O (stereo not given) | 18.88% | 
CC(C)n1ccc(-c2cc(C(=O)NC3CC3)c3ccccn23)n1 | -20.13% | 
COc1ccc(N(C(=O)c2cnc(C)cn2)C(C)C)cc1F | -10.07% | 
CCCNC(=O)NC(=O)CNC(C)(C)c1ccc2c(c1)OCCO2 | 101.9% | 
CCOCCC(=O)Nc1cccc(Oc2ccccn2)c1 | -2.089% | 
CCC(O)CNc1ccc(-c2nc(CC(C)C)no2)cn1 (stereo not given) | 50.96% | 
Cc1ncncc1-c1ccnc(N)n1 | 1.831% | 
Cn1cc(CN(Cc2ccccn2)Cc2ccccc2Cl)cn1 | 9.224% | 
COc1cc(NCc2cccnc2)c(-c2nn[nH]n2)cc1OC | -25.93% | 
O[C@@H]1C[C@H]2CN(Cc3ccccc3)[C@H](Cc3ccccc3)CN2C1 | 7.945% | 
O=C(c1cnc2ccc(F)cc2c1NCc1ccccn1)N1CCCC1 | 5.685% | 
CN1CCC(c2[nH]ncc2S(C)(=O)=O)CC1 | 6.792% | 
O=S(=O)(c1cccnc1)N1CCCCC1CCN1CCOCC1 (stereo not given) | -15.47% | 
CCN1CCC2(CC1)CN(CCO)c1ccccc12 | -37.58% | 
Cc1ncsc1CN1C[C@@H]2COC[C@]2(C(=O)NCc2ccccn2)C1.O=C(O)C(F)(F)F.O=C(O)C(F)(F)F | 34.64% | 
CCCN1CCC(Cc2noc(-c3cccnc3OC)n2)CC1 | 20.11% | 
CCOC(=O)CC(c1cccc(OC)c1OC)c1c(C)[nH][nH]c1=O (stereo not given) |  | 39.38% and 50.02%
Cc1ccc(C2(CN3CCN(Cc4cn(C)nc4C)CC3)CC2)cc1.Cl | 56.88% | 
Cc1cnc(CN2CCC(N(C)Cc3nnc(C4CC4)n3C)C2)cn1 (stereo not given) | 8.133% | 
CN(Cc1ccc(F)cc1)[C@@H]1CN(S(=O)(=O)N(C)C)C[C@H]1O | 11.25% | 
CC(C)Nc1ncnc2c1CCN(C(=O)c1ccncc1F)CC2.O=C(O)C(F)(F)F | -9.598% | 
Cc1nn(C)cc1S(=O)(=O)N[C@@H]1CC[C@@H](n2ccnc2C)[C@@H]1O | -21.64% | 
COCCC1(CNC(=O)Nc2ccc(-n3ccnn3)cc2)CCC1 | 75.09% | 
COc1cc(CN2CCN(c3cccc(OC)c3)C(=O)C2)cc(OC)c1 | 8.627% | 
CS(=O)(=O)c1snnc1C1CCN(Cc2cccc(O)c2)CC1 | -3.307% | 

Compound | Percent Effect (10 mM as filed; unlikely as a test dose) | Percent Effect (10 mM, 10 mM as filed; unlikely as a test dose)
O=C1CCC2(CCN(Cc3cscn3)CC2)CN1CCCO | 5.461% | 
CCC(CN1CCOCC1)n1cncc1-c1ccc2c(c1)CCN2CC.Cl (stereo not given) | 11.86% | 
Cc1nc(C2CCCN(C(=O)c3cc(Cl)c4c(c3)OCO4)C2)no1 (stereo not given) | 12.39% | 
CCC1(O)CCCN(c2nc(-c3ccccn3)nc3c2c(C)nn3C)C1 (stereo not given) | 23.24% | 
Cc1nc(CN2C[C@H]3C[C@H](C(=O)NCC4CC4)N(C)[C@H]3C2)cs1.O=C(O)C(F)(F)F.O=C(O)C(F)(F)F.O=C(O)C(F)(F)F | -25.01% | 
Nc1nnc(CCNC(=O)c2cccc(C3CCCNC3)c2)s1 (stereo not given) | 4.454% | 
CC(C)CN1CCC(c2nc3ccc(NC(C)C)cn3n2)CC1.O=C(O)C(F)(F)F.O=C(O)C(F)(F)F | 2.767% | 
CC(C)(C)n1ncc2c(=O)[nH]c(NC3CC=CC3)nc21 | 82.93% | 
Cc1c(CNCc2nn(-c3ccccc3)c3c2CCC3)cc(C#N)n1C | 0.6388% | 
CC(NC(=O)NCc1ccccc1F)(C(=O)O)c1ccco1 (stereo not given) | -0.26% | 
CCC(CO)NCc1ccc(-c2ccc(Cl)cc2)o1.Cl (stereo not given) | 16.24% | 
CC(Cn1cccn1)NCc1csc(-c2cccs2)n1 (stereo not given) | 61.96% | 
Cc1nnc(NCc2ccc(Cl)cc2)o1 | 21.04% | 
CCc1ccc(S(=O)(=O)Nc2ccn(CC(=O)OC)n2)cc1 | 68.94% | 
Cc1cc(S(=O)(=O)N2CCCc3cc(Br)ccc32)sc1C(=O)O | 32.41% | 
COc1ccc(NC(=O)Cn2nc(C)c(C)cc2=O)cc1 | -2.402% | 
Cc1cc(C)n(CC(=O)N2CCCCC2CCN2CCCC2=O)c(=O)n1 (stereo not given) | 8.917% | 
Cc1n[nH]c(C)c1-c1nccnc1CC1CCN(C(C)C)CC1 | -33.1% | 
COc1ccc(N2CCC(NCc3csc(C(C)C)n3)CC2)cc1 | 77.68% | 
COc1ccc(NC(=O)Cn2nc(C)c(C)cc2=O)c(OC)c1 | 11.71% | 
CC(C)c1cc(=O)[nH]c(C(C)(C)N)n1.Cl | 8.844% | 
Cc1c(-c2cccs2)nn2c(O)c3c(nc12)CN(C(=O)C1CC1)C3 | 54.87% | 
CCc1ccc(N2CCC(NS(=O)(=O)N(CC)CC)CC2)cc1 | 14.08% | 
CN(CCNC(=O)c1cnc(-c2ccccc2)nc1)S(C)(=O)=O | -18.18% | 
CC1(C)CC(N2Cc3nc(N)ncc3C2=O)CC(C)(C)N1 | 5.443% | 
